Laboratory results reported in the supplement of paper PMC10849652.
Of roughly 7,900 targets only a part is listed; those with a hit were picked by preference. About 0.6% of all pairs of compound and target were hits.

Legend:
Experiment in all cases: log2 fold change, soluble protein after heating vs DMSO (PISA); higher = thermal stabilisation; K562 cells, 10 uM, 30 min; active = over 0.2 and 3.5 SD of the protein, either way, in both replicates (recomputed)
erlotinib = compound: C#Cc1cccc(Nc2ncnc3cc(OCCOC)c(OCCOC)cc23)c1 [erlotinib]
In short: (§1)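 Soluble protein was defined as the supernatant after 21,000xg for 90 min. It came from K562 cells at 2×10^6 cells/mL given 10 μM compound for 30 min, heated in aliquots for 3 min across 48°C-58°C, pooled, and extracted in PBS with 0.5% NP-40 at 4°C, and was quantified by TMTpro 16plex LC-MS/MS with equalised channel sums. Thermal stability against control samples, from duplicates, is reported as log2 fold change.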

[1] = compound: C/C(=N\NC(=O)C1=CC(=CC=C1)S(=O)(=O)N2CCOCC2)/C3=C(C=CC(=C3)Cl)O
In short: as §1

[2] = compound: C1=CC(=C(C=C1Cl)C2=NC3=NC=CN=C3C(=N2)NC4=CC=NC=C4)F
In short: as §1

[3] = compound: C1=CC(=CC=C1C2=NC3=C(N2)C=C(C=C3)C(=O)N)OC4=CC=C(C=C4)Cl
In short: as §1

[4] = compound: C1=CC2=C(C=CC(=C2)/C=C\3/C(=O)NC(=NCC4=CC=CS4)S3)N=C1
In short: as §1

[5] = compound: C1=CC2=NC=CN=C2C=C1/C=C/3\C(=O)NC(=O)S3
In short: as §1

[6] = compound: C1=CC=C(C=C1)C2=NC(=C(N2)C3=CC=NC=C3)C4=CC(=C(C=C4)Cl)O
In short: as §1

[7] = compound: C1=CC=C2C(=C1)C3=NNC4=CC=CC(=C43)C2=O
In short: as §1

[8] = compound: C1CCN(C1)C(=O)NC2=CC=CC(=C2)NC3=NC=C(C(=N3)NCCC4=CN=CN4)Br
In short: as §1

[9] = compound: C1CN(CCC1(CC2=CC=C(C=C2)Cl)N)C3=NC=NC4=C3C=CN4
In short: as §1

IRAK-1-4 Inhibitor I = compound: C1COCCN1CCN2C3=CC=CC=C3N=C2NC(=O)C4=CC(=CC=C4)[N+](=O)[O-] [IRAK-1-4 Inhibitor I]
In short: as §1

ibrutinib = compound: C=CC(=O)N1CCC[C@@H](n2nc(-c3ccc(Oc4ccccc4)cc3)c3c(N)ncnc32)C1 [ibrutinib]
In short: as §1

[10] = compound: CC(=O)c1cnc2ccc(-c3cc(Cl)c(O)c(Cl)c3)nc2c1N[C@H]1CC[C@H](CN(C)C)CC1
In short: as §1

ralimetinib = compound: CC(C)(C)Cn1c(N)nc2ccc(-c3[nH]c(C(C)(C)C)nc3-c3ccc(F)cc3)nc21 [ralimetinib]
In short: as §1

[11] = compound: CC(C)(O)CC(=O)NCCn1ccc2ncnc(Nc3ccc(Oc4cccc(C(F)(F)F)c4)c(Cl)c3)c21
In short: as §1

[12] = compound: CC(C)C1=C2N=C(C=C(N2N=C1)NCC3=CC=CC=C3)NCCCCCCN
In short: as §1

[13] = compound: CC(C)C[C@@H](C=O)NC(=O)[C@H](CC(C)C)NC(=O)[C@H](CC(C)C)NC(=O)OCc1ccccc1
In short: as §1

pinometostat = compound: CC(C)N(C[C@H]1O[C@@H](n2cnc3c(N)ncnc32)[C@H](O)[C@@H]1O)[C@H]1C[C@@H](CCc2nc3cc(C(C)(C)C)ccc3[nH]2)C1 [pinometostat]
In short: as §1

[14] = compound: CC1=C(C(CC(=O)N1)C2=CC=C(C=C2)C(F)(F)F)C(=O)NC3=C(C=C4C(=C3)C=NN4)F
In short: as §1

[15] = compound: CC1=C(C2=C(C=C1)C(=O)C3=CC=CC=C3N2CCCN)C
In short: as §1

Measured: log2 fold change

TRAM1 (UniProt Q15629)
inactive: erlotinib 0.059 | [1] 0.016 | [2] -0.028 | [3] -0.088 | [4] 0.015 | [5] 0.065 | [6] 0.144 | [7] -0.151 | [8] 0.105 | [9] 0 | IRAK-1-4 Inhibitor I -0.036 | ibrutinib -0.051 | [10] -0.032 | ralimetinib -0.014 | [11] -0.016 | [13] 0.012 | pinometostat -0.011 | [14] 0.016 | [15] 0.119
active: [12] -0.889

UBE4A isoform 2 (UniProt Q14139)
active: [12] -0.376
inactive: erlotinib 0.012 | [1] 0.148 | [2] 0.083 | [3] -0.11 | [4] 0.012 | [5] 0.083 | [6] -0.039 | [7] -0.301 | [8] -0.018 | [9] -0.132 | IRAK-1-4 Inhibitor I -0.114 | ibrutinib -0.125 | [10] -0.017 | ralimetinib 0.02 | [11] -0.032 | [13] 0.096 | pinometostat 0.093 | [14] 0.098 | [15] 0.041

UGDH (UniProt O60701)
inactive: erlotinib 0.004 | [1] 0.134 | [2] 0.128 | [3] 0.023 | [4] 0.046 | [5] -0.174 | [6] 0.017 | [7] 0.043 | [8] -0.063 | [9] 0.009 | IRAK-1-4 Inhibitor I -0.019 | ibrutinib 0.03 | ralimetinib -0.046 | [11] -0.038 | [12] 0.017 | [13] -0.043 | pinometostat -0.105 | [14] 0.004 | [15] 0.078
active: [10] -0.616

TMEM70 (UniProt Q9BUB7)
UniProt Q9BUB7, sequence (Q9BUB7 whole entry, looked up): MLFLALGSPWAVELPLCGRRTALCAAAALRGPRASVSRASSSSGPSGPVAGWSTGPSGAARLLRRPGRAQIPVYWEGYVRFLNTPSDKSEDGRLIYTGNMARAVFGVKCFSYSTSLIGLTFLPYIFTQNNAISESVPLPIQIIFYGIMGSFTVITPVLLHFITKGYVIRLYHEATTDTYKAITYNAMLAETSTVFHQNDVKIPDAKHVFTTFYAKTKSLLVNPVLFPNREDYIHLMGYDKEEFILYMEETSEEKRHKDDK
inactive: erlotinib -0.286 | [1] 0.03 | [2] 0.023 | [3] 0.257 | [4] 0.008 | [5] -0.09 | [6] -0.063 | [7] -0.039 | [8] -0.007 | [9] 0.053 | IRAK-1-4 Inhibitor I 0.07 | ibrutinib 0.068 | [10] -0.034 | ralimetinib -0.044 | [11] -0.095 | [12] 0.13 | [13] 0.028 | pinometostat 0.019 | [14] -0.034 | [15] 0.086

TMEM63B (UniProt Q5T3F8)
inactive: erlotinib -0.037 | [1] 0.063 | [2] -0.024 | [3] -0.009 | [4] -0.066 | [5] 0.012 | [6] -0.076 | [7] -0.033 | [8] 0.011 | [9] 0.065 | IRAK-1-4 Inhibitor I -0.01 | ibrutinib -0.055 | [10] -0.002 | ralimetinib -0.034 | [11] 0.011 | [12] -0.157 | [13] -0.01 | pinometostat 0.041 | [14] 0.027 | [15] 0.054

VAMP7 (UniProt P51809)
UniProt P51809, sequence (P51809 whole entry, looked up): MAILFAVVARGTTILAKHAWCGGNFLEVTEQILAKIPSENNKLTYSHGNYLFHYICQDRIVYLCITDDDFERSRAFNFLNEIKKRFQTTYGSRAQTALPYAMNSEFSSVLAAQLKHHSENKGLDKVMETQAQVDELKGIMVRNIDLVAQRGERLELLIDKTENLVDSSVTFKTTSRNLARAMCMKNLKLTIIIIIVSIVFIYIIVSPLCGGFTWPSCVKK
inactive: erlotinib -0.02 | [1] 0.003 | [2] 0.077 | [3] 0.005 | [4] 0.016 | [5] 0.007 | [6] 0.065 | [7] -0.001 | [8] 0.001 | [9] 0.03 | IRAK-1-4 Inhibitor I 0.018 | ibrutinib -0.048 | [10] -0.041 | ralimetinib -0.022 | [11] -0.006 | [12] -0.169 | [13] -0.001 | pinometostat -0.027 | [14] -0.011 | [15] 0.025

UBE3D (UniProt Q7Z6J8)
UniProt Q7Z6J8, sequence (Q7Z6J8 whole entry, looked up): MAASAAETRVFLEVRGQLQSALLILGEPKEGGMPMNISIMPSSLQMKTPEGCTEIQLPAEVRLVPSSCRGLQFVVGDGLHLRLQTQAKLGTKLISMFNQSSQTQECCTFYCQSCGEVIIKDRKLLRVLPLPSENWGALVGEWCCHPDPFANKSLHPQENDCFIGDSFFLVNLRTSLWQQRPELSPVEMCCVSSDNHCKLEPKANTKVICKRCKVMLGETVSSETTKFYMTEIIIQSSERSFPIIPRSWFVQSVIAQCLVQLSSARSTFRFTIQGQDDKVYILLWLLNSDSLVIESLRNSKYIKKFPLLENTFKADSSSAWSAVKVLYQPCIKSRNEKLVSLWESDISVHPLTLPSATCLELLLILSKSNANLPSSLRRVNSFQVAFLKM
inactive: erlotinib -0.014 | [1] -0.018 | [2] 0.033 | [3] 0.022 | [4] 0.003 | [5] -0.076 | [6] 0.013 | [7] -0.006 | [8] -0.114 | [9] 0.079 | IRAK-1-4 Inhibitor I 0.029 | ibrutinib 0.047 | [10] 0.026 | ralimetinib 0.015 | [11] 0.088 | [12] 0.011 | [13] -0.061 | pinometostat -0.012 | [14] -0.045 | [15] 0.051

WDR4 (UniProt P57081)
inactive: erlotinib 0.058 | [1] 0.106 | [2] 0.131 | [3] -0.012 | [4] -0.046 | [5] 0.223 | [6] 0.061 | [7] 0.011 | [8] 0.031 | [9] 0.053 | IRAK-1-4 Inhibitor I 0.024 | ibrutinib -0.052 | [10] 0.022 | ralimetinib -0.033 | [11] -0.003 | [12] -0.005 | [13] -0.072 | pinometostat -0.017 | [14] 0.019 | [15] 0.028

TRAPPC8 (UniProt Q9Y2L5)
UniProt Q9Y2L5, sequence (Q9Y2L5 whole entry, looked up): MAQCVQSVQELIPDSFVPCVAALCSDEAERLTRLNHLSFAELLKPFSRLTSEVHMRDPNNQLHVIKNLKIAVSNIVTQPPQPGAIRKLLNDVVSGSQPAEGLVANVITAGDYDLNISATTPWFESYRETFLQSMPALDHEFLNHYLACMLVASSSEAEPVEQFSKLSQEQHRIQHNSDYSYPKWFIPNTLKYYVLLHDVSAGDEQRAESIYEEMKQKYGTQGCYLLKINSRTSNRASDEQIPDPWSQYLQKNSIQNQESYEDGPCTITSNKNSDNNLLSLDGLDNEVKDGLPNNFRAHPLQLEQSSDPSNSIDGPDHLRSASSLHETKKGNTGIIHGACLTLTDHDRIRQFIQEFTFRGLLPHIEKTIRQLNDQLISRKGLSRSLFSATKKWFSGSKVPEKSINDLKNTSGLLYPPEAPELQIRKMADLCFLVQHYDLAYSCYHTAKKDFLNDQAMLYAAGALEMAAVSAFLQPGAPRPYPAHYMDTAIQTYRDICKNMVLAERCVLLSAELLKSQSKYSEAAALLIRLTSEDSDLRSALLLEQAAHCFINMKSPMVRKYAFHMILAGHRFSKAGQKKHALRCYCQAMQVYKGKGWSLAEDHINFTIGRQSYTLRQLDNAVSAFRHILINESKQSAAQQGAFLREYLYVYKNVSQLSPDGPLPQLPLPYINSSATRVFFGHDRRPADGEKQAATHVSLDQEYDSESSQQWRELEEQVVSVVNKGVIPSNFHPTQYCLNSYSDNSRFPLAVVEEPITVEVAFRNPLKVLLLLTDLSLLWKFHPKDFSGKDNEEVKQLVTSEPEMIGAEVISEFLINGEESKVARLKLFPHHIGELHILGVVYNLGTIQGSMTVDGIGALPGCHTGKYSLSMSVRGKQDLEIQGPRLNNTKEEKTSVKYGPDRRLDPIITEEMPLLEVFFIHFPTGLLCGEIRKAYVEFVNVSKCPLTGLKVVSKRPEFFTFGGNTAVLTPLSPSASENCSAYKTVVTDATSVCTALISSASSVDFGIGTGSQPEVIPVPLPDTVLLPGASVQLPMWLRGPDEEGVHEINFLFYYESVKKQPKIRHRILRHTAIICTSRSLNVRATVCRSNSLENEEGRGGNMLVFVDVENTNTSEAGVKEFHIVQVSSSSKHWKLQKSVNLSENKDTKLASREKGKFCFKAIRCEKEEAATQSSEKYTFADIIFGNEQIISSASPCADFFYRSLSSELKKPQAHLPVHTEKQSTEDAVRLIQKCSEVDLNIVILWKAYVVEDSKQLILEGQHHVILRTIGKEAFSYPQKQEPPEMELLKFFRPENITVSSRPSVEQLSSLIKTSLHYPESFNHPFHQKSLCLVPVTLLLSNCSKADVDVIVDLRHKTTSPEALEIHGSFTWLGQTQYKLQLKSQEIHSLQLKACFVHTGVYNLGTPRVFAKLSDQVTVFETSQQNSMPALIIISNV
inactive: erlotinib 0.024 | [1] 0.118 | [2] -0.012 | [3] 0.027 | [4] 0.094 | [5] -0.007 | [6] -0.068 | [7] -0.018 | [8] -0.011 | [9] -0.036 | IRAK-1-4 Inhibitor I -0.02 | ibrutinib 0.015 | [10] -0.02 | ralimetinib 0.011 | [11] -0.056 | [12] -0.071 | [13] 0.044 | pinometostat 0.072 | [14] 0.002 | [15] 0.003

XPO6 (UniProt Q96QU8)
UniProt Q96QU8, sequence (Q96QU8 whole entry, looked up): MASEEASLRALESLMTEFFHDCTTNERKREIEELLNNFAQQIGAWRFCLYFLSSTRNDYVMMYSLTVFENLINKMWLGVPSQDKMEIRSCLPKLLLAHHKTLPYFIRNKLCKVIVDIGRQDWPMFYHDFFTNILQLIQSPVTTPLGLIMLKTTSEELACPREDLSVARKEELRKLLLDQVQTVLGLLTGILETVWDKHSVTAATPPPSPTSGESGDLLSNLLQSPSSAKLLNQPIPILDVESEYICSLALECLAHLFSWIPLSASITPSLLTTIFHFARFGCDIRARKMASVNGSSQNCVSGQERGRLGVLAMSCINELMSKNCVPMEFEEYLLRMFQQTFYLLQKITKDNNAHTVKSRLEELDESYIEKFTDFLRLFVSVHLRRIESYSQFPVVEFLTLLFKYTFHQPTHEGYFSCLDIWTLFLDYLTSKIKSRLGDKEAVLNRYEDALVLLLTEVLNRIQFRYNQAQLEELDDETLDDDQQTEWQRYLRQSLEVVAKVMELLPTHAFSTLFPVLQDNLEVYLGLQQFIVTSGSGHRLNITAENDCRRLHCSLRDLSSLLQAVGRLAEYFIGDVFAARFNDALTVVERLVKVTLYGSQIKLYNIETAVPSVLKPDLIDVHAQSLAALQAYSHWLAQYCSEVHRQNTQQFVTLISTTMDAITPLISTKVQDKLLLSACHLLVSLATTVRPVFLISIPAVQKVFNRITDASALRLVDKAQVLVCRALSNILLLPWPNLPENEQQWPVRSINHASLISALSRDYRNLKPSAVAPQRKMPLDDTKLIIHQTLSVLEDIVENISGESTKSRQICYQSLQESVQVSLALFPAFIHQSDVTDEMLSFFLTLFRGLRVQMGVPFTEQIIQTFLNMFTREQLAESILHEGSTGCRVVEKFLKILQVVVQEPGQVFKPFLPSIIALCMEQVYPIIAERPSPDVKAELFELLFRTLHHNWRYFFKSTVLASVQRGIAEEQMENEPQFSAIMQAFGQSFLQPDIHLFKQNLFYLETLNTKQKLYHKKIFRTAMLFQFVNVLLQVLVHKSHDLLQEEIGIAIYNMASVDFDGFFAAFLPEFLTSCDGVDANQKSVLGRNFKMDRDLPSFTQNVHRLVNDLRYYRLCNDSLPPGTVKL
inactive: erlotinib 0.07 | [1] 0.056 | [3] -0.055 | [4] 0.093 | [5] -0.15 | [6] -0.01 | [7] -0.008 | [8] 0.087 | [9] 0.02 | IRAK-1-4 Inhibitor I -0.131 | ibrutinib 0.246 | [10] -0.038 | ralimetinib 0.083 | [12] -0.189 | [13] -0.023 | [14] -0.08 | [15] 0.067
active: [2] -0.465 | [11] 0.434 | pinometostat 0.646

WDR37 isoform 2 (UniProt Q9Y2I8)
inactive: erlotinib 0.039 | [1] 0.006 | [2] -0.097 | [3] 0.012 | [4] -0.026 | [5] -0.204 | [6] 0.006 | [7] -0.144 | [8] 0.01 | [9] -0.088 | IRAK-1-4 Inhibitor I 0.144 | ibrutinib -0.06 | ralimetinib -0.063 | [11] -0.118 | [12] -0.011 | [13] 0.126 | pinometostat -0.029 | [14] -0.015 | [15] 0.144
active: [10] -0.39

TPP1 (UniProt O14773)
inactive: erlotinib 0.013 | [1] 0.009 | [2] 0.059 | [3] -0.015 | [4] -0.007 | [5] 0.024 | [6] 0.034 | [7] -0.014 | [8] -0.012 | [9] -0.017 | IRAK-1-4 Inhibitor I -0.007 | ibrutinib -0.01 | [10] -0.006 | ralimetinib -0.025 | [11] 0.059 | [13] 0.043 | pinometostat -0.052 | [14] 0.025 | [15] -0.009
active: [12] -0.492

UBE4B isoform 4 (UniProt O95155)
inactive: erlotinib -0.01 | [1] 0.026 | [2] 0.041 | [3] -0.016 | [4] 0 | [5] 0.055 | [6] 0.026 | [7] -0.013 | [8] -0.008 | [9] -0.025 | IRAK-1-4 Inhibitor I 0.008 | ibrutinib -0.031 | [10] 0.006 | ralimetinib 0.057 | [11] -0.117 | [12] -0.041 | [13] 0.047 | pinometostat 0 | [14] 0.004 | [15] -0.005

UXT isoform 2 (UniProt Q9UBK9)
UniProt Q9UBK9, sequence (Q9UBK9 whole entry, looked up): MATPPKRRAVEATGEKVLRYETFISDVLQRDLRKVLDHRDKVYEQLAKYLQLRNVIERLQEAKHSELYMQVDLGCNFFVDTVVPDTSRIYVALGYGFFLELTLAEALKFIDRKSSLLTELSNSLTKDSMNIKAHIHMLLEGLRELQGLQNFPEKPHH
inactive: [1] -0.263 | [2] 0.078 | [3] 0.113 | [4] 0.061 | [5] -0.044 | [6] -0.053 | [7] 0.012 | [8] -0.036 | [9] -0.086 | IRAK-1-4 Inhibitor I 0.103 | ibrutinib -0.033 | [10] -0.019 | ralimetinib -0.031 | [11] -0.005 | [12] 0.316 | [13] 0.082 | pinometostat -0.141 | [14] -0.016 | [15] 0.194
active: erlotinib 0.925

WASHC5 (UniProt Q12768)
UniProt Q12768, sequence (Q12768 whole entry, looked up): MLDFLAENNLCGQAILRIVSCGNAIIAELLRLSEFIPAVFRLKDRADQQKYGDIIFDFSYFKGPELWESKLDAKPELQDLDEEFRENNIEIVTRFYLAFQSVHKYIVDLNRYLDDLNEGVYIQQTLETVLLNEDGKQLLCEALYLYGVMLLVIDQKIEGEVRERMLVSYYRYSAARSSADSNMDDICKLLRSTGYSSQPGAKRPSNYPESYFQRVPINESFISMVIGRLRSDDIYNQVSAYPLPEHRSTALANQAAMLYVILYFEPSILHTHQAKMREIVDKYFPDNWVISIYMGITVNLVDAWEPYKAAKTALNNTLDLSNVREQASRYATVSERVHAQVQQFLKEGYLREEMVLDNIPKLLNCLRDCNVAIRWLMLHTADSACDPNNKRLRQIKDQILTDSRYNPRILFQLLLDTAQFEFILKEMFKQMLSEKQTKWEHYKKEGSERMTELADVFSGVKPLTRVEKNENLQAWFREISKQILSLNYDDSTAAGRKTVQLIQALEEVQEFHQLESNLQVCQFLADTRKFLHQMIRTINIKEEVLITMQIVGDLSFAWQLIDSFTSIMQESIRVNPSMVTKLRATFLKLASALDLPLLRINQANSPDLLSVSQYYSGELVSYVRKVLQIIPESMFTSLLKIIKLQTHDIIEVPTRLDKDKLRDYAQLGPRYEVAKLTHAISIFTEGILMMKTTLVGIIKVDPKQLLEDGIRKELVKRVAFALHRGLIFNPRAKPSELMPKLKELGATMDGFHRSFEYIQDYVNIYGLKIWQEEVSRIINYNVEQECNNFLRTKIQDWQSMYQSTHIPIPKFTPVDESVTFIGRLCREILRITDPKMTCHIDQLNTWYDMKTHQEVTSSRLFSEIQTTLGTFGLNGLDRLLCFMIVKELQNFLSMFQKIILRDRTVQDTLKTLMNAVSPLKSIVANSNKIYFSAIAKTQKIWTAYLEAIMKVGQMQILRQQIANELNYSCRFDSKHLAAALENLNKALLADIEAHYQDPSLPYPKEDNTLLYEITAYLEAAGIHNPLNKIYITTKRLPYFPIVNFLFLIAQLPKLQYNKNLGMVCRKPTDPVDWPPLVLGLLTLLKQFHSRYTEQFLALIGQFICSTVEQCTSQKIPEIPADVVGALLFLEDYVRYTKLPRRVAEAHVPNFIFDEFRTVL
active: [12] -0.277
inactive: erlotinib 0.019 | [1] 0.084 | [2] -0.061 | [3] -0.004 | [4] 0.088 | [5] -0.058 | [6] 0.04 | [7] 0.018 | [8] 0.002 | [9] 0.002 | IRAK-1-4 Inhibitor I -0.042 | ibrutinib 0.007 | [10] -0.024 | ralimetinib 0.072 | [11] -0.116 | [13] 0.003 | pinometostat 0.067 | [14] -0.049 | [15] -0.014
